Screens: PubChem BioAssay, National Center for Advancing Translational Sciences (NCATS)
This is a sample that favours compounds with a hit; in the whole collection about 2.4% have one here.
D2 ag-1 = D2 dopamine receptor (human) agonism | P14416 | HEK293 T-REx D2 cells, calcium flux agonist mode | activation, % at 2 µM | actives 0.53% (n = 340,000) | AID 485358;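 active = activation over 3 SD above normal in the single-dose calcium agonist read, cut at about 30% in these data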; note: 0% is about no effect
Target sequence (P14416 whole entry, looked up): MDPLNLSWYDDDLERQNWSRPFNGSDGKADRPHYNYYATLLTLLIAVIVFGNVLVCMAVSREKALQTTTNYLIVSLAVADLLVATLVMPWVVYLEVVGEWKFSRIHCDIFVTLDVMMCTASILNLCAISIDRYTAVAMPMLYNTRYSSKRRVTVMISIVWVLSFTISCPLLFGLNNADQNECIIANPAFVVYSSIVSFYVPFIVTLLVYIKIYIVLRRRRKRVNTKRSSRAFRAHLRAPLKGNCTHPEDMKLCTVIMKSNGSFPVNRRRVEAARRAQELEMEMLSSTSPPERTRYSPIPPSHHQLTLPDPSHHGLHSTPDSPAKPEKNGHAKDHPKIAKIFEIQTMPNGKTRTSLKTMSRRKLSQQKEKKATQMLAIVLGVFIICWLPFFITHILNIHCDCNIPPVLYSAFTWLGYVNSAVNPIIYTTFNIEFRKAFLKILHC
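Agonism scored from kinetic calcium signal (1 read/sec, 180 s) following compound pin transfer, after a 10 s baseline. Cells: HEK293 Trex line expressing inducible D2 receptor coupled to calcium, dye-loaded after overnight culture at 30 C.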
D2 PAM-1 = D2 dopamine receptor (human) potentiation | HEK293 T-REx D2, calcium flux, EC20 dopamine potentiation | potentiation, % at 10 µM | actives 0.34% (n = 340,000) | AID 485347;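 active = potentiation over 3 SD above the plate norm, cut at about 30% in these data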; note: 0% is about no effect
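Cells plated with tetracycline inducer and held overnight at 30 C; calcium dye loaded 30–90 min at room temperature; baseline taken, compound added and read 180 s; EC20 dopamine then added and read 180 s.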
D2 PAM-2 = potentiates the human D2 dopamine receptor allosterically; actives 0.23% (n = 360,000); P14416; potentiation, % (no concentration beside the values); DiscoveRx D2 beta-arrestin cells, luminescence, 90 min; 100% = 57 uM dopamine signal; AID 624464; in the data active = potentiation above about 50%
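PathHunter D2 cells, attached overnight at 37 deg C, received compound in DMSO plus dopamine at EC20 (50 nM final) for 90 min at 37 deg C. Beta-arrestin recruitment was read as luminescence after 1 h with detection reagent at ambient temperature.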
D2 ag-2 = human D2 receptor agonism in beta-arrestin assay; actives 0.084% (n = 360,000); AID 624465; P14416; activation, % (no concentration beside the values); DiscoveRx PathHunter D2 beta-arrestin, luminescence, 90 min; 100% = 57 uM dopamine signal; in the data active = activation above about 40%
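DiscoveRx PathHunter D2 beta-arrestin cells (2,100/well) attached overnight, then compound-stimulated 90 min at 37 C in HBSS/10 mM HEPES/0.1% Tween-20 buffer; beta-galactosidase complementation read by luminescence after 1 h at ambient temperature. Dopamine 57 uM final (EC100) as control.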
D2 antagonist = D2 dopamine receptor (human) antagonism. P14416. HEK293 TREx D2 cells, calcium flux, dopamine EC80. inhibition, % at 10 µM. actives 2% (n = 340,000). AID 485344; in the data active = inhibition above about 30%; inactive = below that, where a call was filed; note: 0% is about no effect
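Antagonism is scored as inhibition of an EC80 dopamine-evoked calcium signal in a force-coupled, tetracycline-inducible HEK293 T-REx D2 line, with compound present 180 s before agonist.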
* marks the source's active call; other numbers are inactive results; ? = inconclusive; / = no result shown.

SMILES | D2 ag-1 | D2 PAM-1 | D2 PAM-2 | D2 ag-2 | D2 antagonist
Cc1ccccc1NC(=O)Cn1c(=O)n(CCC(=O)N2CCc3ccccc3C2)c(=O)c2ccccc21 | 0 | 10 | / | / | /
CCCCOc1ccc(S(=O)(=O)NNC(=O)c2cc3ccccc3o2)cc1 | -1 | -1 | -11 | -2 | 44*
CCSc1nnc(NC(=O)c2csc3c2CCCC3)s1 | 0 | -5 | -10 | -2 | 40*
CCOC(=O)c1cccc(NC(=O)COc2ccc3c(C)cc(=O)oc3c2)c1 | 0 | -3 | / | / | /
CCc1ccc(OCCCSc2nc(-c3ccc(C(C)(C)C)cc3)nc3cc(=O)[nH]n23)cc1 | 0 | -7 | / | / | /
COc1ccc(OCc2cc(C(=O)NC(C)Cc3ccccn3)no2)c(Cl)c1 (configuration not stated) | -1 | -7 | -12 | 9 | 33*
COc1ccc(C(=O)N/C(=C\c2ccc([N+](=O)[O-])cc2)C(=O)NC(CCSC)C(=O)O)cc1 (configuration not stated) | 18 | -4 | 1 | 0 | 35*
Cc1ccc(NC(=O)Nc2nnc(N(C)C3CCCCC3)s2)c(Cl)c1 | -1 | 8 | / | / | /
COc1ccc(N(CC(=O)N/N=C/c2ccc(C(=O)O)cc2)S(=O)(=O)c2ccc(NC(C)=O)cc2)cc1 | 1 | -7 | 0 | 2 | 56*
CC(=O)N1CCN(C(=O)c2cc(S(=O)(=O)N3CCN(c4ccccc4)CC3)ccc2Cl)CC1 | 0 | 49* | ? | -4 | 5
CCN1CCN(c2ncnc3scc(-c4ccc(C)c(C)c4)c23)CC1 | 9 | -1 | -1 | 13 | 8
CCc1ccc(NS(=O)(=O)c2c(-c3ccccc3)csc2C(=O)OC)cc1 | -1 | 10 | / | / | /
COc1ccc(S(=O)(=O)c2c(Nc3ccc(C)cc3C)sc(C(=O)c3ccc(F)cc3)c2N)cc1 | 7 | 14 | / | / | /
CSC1=C(C#N)C(c2ccccc2)C(C(C)=O)=C(C)N1 (configuration not stated) | -1 | -9 | -5 | -7 | 8
O=C(CCN1CCc2ccccc2C1)Nc1cccc(F)c1 | 3 | / | -27 | -4 | 60*
COc1ccc(-c2nc(CN3CCN(c4ccccc4OC)CC3)c(C)o2)cc1 | 0 | -28 | -8 | -8 | 99*
COc1cc(OC)c(C2=Nc3ccc(Br)cc3C(c3ccccc3)N2CC(=O)NN)cc1OC (configuration not stated) | 0 | -19 | -4 | -6 | 78*
O=C(C1=C[C@@H](c2coc3ccccc3c2=O)C[C@@H](OCCCCO)O1)N1CCOCC1 | 0 | 13 | -9 | -4 | 62*
Cc1ccccc1N1CCN(CCCCN2C(=O)C3CCCN3C2=O)CC1 (configuration not stated) | 8 | -19 | -31 | -4 | 59*
CCOC(=O)c1ccc(NC(=O)CSc2nccn2Cc2ccc(OC)cc2)cc1 | -1 | 12 | / | / | /
CCN(CC)C(=O)CSc1nc2c(c(=O)n(C)c(=O)n2C)n1Cc1ccccc1 | 1 | 10 | / | / | /
Cc1ccc(S(=O)(=O)N2CCOCC2)cc1C(=O)OC(C)C(=O)c1ccccc1 (configuration not stated) | -1 | -2 | -3 | -4 | 37*
O=C(NCC1CCCO1)C(=Cc1cccc([N+](=O)[O-])c1)C(=O)NCC1CCCO1 (configuration not stated) | 1 | 8 | -3 | 3 | 1
Cn1c(=O)c2c(nc(N/N=C/c3ccco3)n2C)n(C)c1=O | 0 | -1 | 4 | 2 | 52*
Cc1ccc2occ(C(=O)c3ccco3)c(=O)c2c1 | -1 | 2 | -2 | -1 | 39*
SMILES | D2 ag-1 | D2 PAM-1 | D2 PAM-2 | D2 ag-2 | D2 antagonist
N/C(=N\OC(=O)c1ccc(Cl)cc1Cl)c1ccc(Cl)cc1 | 0 | 10 | 114* | ? | 12
COc1ccccc1NC(=O)Cn1c(=O)n(-c2ccc(C)cc2)c(=O)c2c1cnn2C | 0 | -2 | / | / | /
CC1CC(=O)Nc2ccccc2N1C(=O)COc1ccc2ccccc2c1 (configuration not stated) | / | / | 2 | 2 | /
Cc1ccc(S(=O)(=O)Nc2c(O)ccc3ccccc23)cc1 | / | / | 8 | 56* | /
CC1CCC(NC(=O)COC(=O)CSc2ccc(C(N)=O)cc2[N+](=O)[O-])CC1 (configuration not stated) | 0 | -3 | -10 | 7 | 9
CCOC(=O)C1(Cc2ccccc2C)CCCN(C(=O)c2cc(C3CC3)[nH]n2)C1 (configuration not stated) | 1 | -7 | 2 | 1 | 32*
Cc1c(OCc2nn[nH]n2)ccc2c(-c3ccccc3)cc(=O)oc12 | 0 | 11 | -2 | -2 | -7
Cn1c(CN2CCCC2)nc2cc(NC(=O)COc3ccccc3)ccc21 | 0 | -23 | -40 | 0 | 47*
Cc1ccc(C)c(N2CCN(C(=O)CN3C(=S)NC(C)(C)CC3C)CC2)c1 (configuration not stated) | 5 | 2 | -3 | 2 | 41*
COc1ccc(/C=N/NS(=O)(=O)c2ccccc2)cc1OS(=O)(=O)c1ccc(C)cc1 | 0 | 3 | -22 | -6 | 32*
Cc1ccc(OCCCCN(C)Cc2ccccc2)c(Br)c1 | -1 | -25 | -42 | -1 | 1
CN(C)CCOCCOc1ccc(Cl)cc1Br | 0 | -31 | -28 | -5 | 19
CC(C)Cn1c(=S)[nH]c2cc(C(=O)O)ccc2c1=O | 1 | 9 | -8 | -3 | 31*
S=c1[nH]nc(-c2ccc(Br)o2)n1Cc1ccccc1 | -1 | 35* | -10 | 1 | -13
COc1ccc(OCCCC(=O)Nc2nncs2)cc1 | 1 | 39* | -10 | 1 | 4
NC(=O)C1(N2CCCCC2)CCN(Cc2ccc(Br)cc2)CC1 | 0 | -25 | -18 | -2 | 37*
OCCN(Cc1nc(-c2ccc3c(c2)OCO3)no1)Cc1cccs1 | 1 | -15 | -12 | -5 | 39*
CN(c1ccc(F)cc1)S(=O)(=O)c1ccc(Cl)c(C(=O)NCC2CCCO2)c1 (configuration not stated) | 0 | 32* | -2 | -3 | 6
COc1ccc(NS(=O)(=O)c2cccc(C(=O)NC3CCN(Cc4ccccc4)CC3)c2)cc1 | 0 | -8 | -24 | -1 | 16
CCCCn1ccc(O)c(Cc2ccc(F)cc2)c1=O | -1 | 0 | -39 | -3 | 0
COc1ccc(C(C#N)(CCC#N)CCC#N)cc1OC | 2 | -24 | -20 | -2 | 80*
Cc1ccc2c(Sc3ccc(Cl)cc3)c(C(=O)N3CCC(C)CC3)[nH]c2c1 | / | -1 | / | / | /
Cc1cc2oc(=O)cc(CN3CCN(S(=O)(=O)c4ccc5c(c4)OCCO5)CC3)c2cc1C | -1 | 10 | -4 | -3 | 0
COc1cc(C#Cc2c(-c3cncn3C)n(C)c3ccc(-c4cnc(N5CCOCC5)nc4)cc23)cc(OC)c1 | / | / | -7 | -2 | /
Cc1cc(C)cc(N=c2c([N+](=O)[O-])nn(-c3ccc(Cl)cc3)n2O)c1 | 0 | 2 | ? | 12 | 1
